We go through 39 molecules from the supplement of paper PMC13380429.

Counter-ions that a name gives are not always drawn.

The experiment concerns Vero E6 infected with SARS-CoV-2. Kind of experiment: morphology score (similarity to uninfected cells); higher = more like uninfected cells. The following applies: 24 h.
For `C[C@@H](NC(=O)[C@@H](N)Cc1ccc(O)cc1)C(=O)NCC(=O)N(C)[C@@H](Cc1ccccc1)C(=O)N[C@H](CO)CC[S+](C)[O-]` (some centres undefined) (10 µM), the morphology score came to 0.111.

`CCOC(=O)c1c(/C(C#N)=C\N)c2ccc(Cl)c(Cl)c2n1C` (10 µM) yielded a morphology score of -0.0335.

The molecule `CN(C)CCCC(=O)Nc1ccc(C(=O)Nc2cccc(Nc3ncc(Cl)c(-c4c[nH]c5ccccc45)n3)c2)cc1` (10 µM) gave a morphology score of 0.132.

`C=CCN1CC[C@]2(C)c3cc(O)ccc3C[C@H]1[C@H]2C` (10 µM): the morphology score turned out to be 0.112.

`CCCN1CC(NS(=O)(=O)N(CC)CC)CC2Cc3c(O)cccc3CC21` (centres undefined) [quinagolide] (10 µM) yielded a morphology score of -0.243.

`O=C(/C=C/c1ccccc1)NCCO` [brolitene] (10 µM): the morphology score was found to be 0.199.

`CCN1CCN(c2cc3c(cc2F)c(=O)c(C(=O)O)cn3C2CC2)CC1` [enrofloxacin] (10 µM) returned a morphology score of 0.0599.

In turn, `CC1CCc2cc(F)cc3c(=O)c(C(=O)O)cn1c23` (centres undefined) [flumequine] (10 µM) returned a morphology score of -0.154.

Regarding `CC(C)c1c2cc(-c3ccnc(N[C@H]4CC[C@H](NC5CCOCC5)CC4)n3)ccc2nn1C` (0.833333 µM), the morphology score amounted to 0.108.

For `O=C1CCC[C@@H]2[C@H]3CCC[N+]4([O-])CCC[C@@H](CN12)[C@@H]34` (some centres undefined) [oxymatrine] (10 µM), the morphology score was -0.00407.

Consider `Cc1[nH]c2ccc(O)cc2c1CCN` [2-methyl-5-hydroxytryptamine] (10 µM), for which the morphology score came to 0.00237.

The molecule `C[C@H]1COc2c(C3(N)CC3)c(F)cc3c(=O)c(C(=O)O)cn1c23` [pazufloxacin] (10 µM) came in with a morphology score of 0.202.

In turn, `COC[C@@H](NC(C)=O)C(=O)NCc1ccccc1` [Lacosamide] (10 µM) showed a morphology score of -0.1.

As for `CCSC(=N)N` [EIT-hydrobromide] (10 µM), the morphology score was -0.0504.

In turn, `COc1cccc(OC)c1-c1cc(C(=O)N[C@@H](CC(C)C)C(=O)O)nn1-c1ccnc2cc(Cl)ccc12` (10 µM) yielded a morphology score of -0.0246.

`NCCCCN(Cc1nc2ccccc2[nH]1)[C@H]1CCCc2cccnc21` (10 µM) displayed a morphology score of 0.0412.

In turn, `N#C/C(=C1/SCC(c2ccccc2Cl)S1)n1ccnc1` (centres undefined) [lanoconazole] (10 µM) yielded a morphology score of 0.0956.

In the case of `CC(=O)Oc1ccccc1C(=O)Oc1ccccc1C(=O)O` [acetylsalicylsalicylic-acid] (10 µM), the morphology score is 0.0259.

The molecule `C[N+]1(C)CCC(=C(c2ccccc2)c2ccccc2)CC1` [diphemanil] (10 µM) returned a morphology score of -0.00596.

Take `O=C(O)CCCCCCNC1c2ccccc2CCc2ccccc21` [amineptine] (10 µM): the morphology score amounted to 0.118.

Turning to `CCc1cc2c(cc1N1CCC(N3CCOCC3)CC1)C(C)(C)c1[nH]c3cc(C#N)ccc3c1C2=O` [alectinib] (10 µM), the morphology score came to 0.135.

In turn, `CN[C@@H](C)C(=O)N[C@H](C(=O)N1CCC[C@H]1c1nc(C(=O)c2ccc(F)cc2)cs1)C1CCCCC1` (10 µM) gave a morphology score of 0.403.

For `Cc1cc(Cl)ccc1OCCCC(=O)NO` [droxinostat] (10 µM), the morphology score was determined as 0.199.

The molecule `C[S+]([O-])c1ccc(-c2nc(-c3ccc(F)cc3)c(-c3ccncc3)[nH]2)cc1` (centres undefined) (10 µM) registered a morphology score of 0.0867.

`O=[N+]([O-])/C=C/c1ccc2c(c1)OCO2` [3,4-methylenedioxy-beta-nitrostyrene] (10 µM) returned a morphology score of 0.58.

The molecule `NC(=O)c1ccccc1O` [salicylamide] (10 µM) returned a morphology score of -0.114.

`Nc1nccc(-c2ccc3noc(-c4ccc(Cl)cc4)c3c2)n1` [PIM-1-Inhibitor-2] (10 µM) returned a morphology score of -0.089.

Molecule `Nc1ccc(C(=O)NCC(=O)O)cc1` [4-aminohippuric-acid] (10 µM) came in with a morphology score of -0.0582.

`CC(C(=O)O)c1ccc2c(c1)Cc1cccnc1O2` (centres undefined) [pranoprofen] (10 µM) showed a morphology score of -0.152.

`Cc1ccccc1CN1C(=O)C2=C(CCN(Cc3ccccc3)C2)N2CCN=C12` (0.833333 µM) registered a morphology score of -0.16.

In turn, `OB1OCc2cc(Cl)ccc21` (10 µM) had a morphology score of -0.0961.

For `N#CC(c1ccnc(OCc2ccc(CN3CCOCC3)cc2)n1)c1nc2ccccc2s1` (centres undefined) (10 µM), the morphology score was 0.195.

In turn, `CCCCN1CCC(CNC(=O)c2c3n(c4ccccc24)CCCO3)CC1` [piboserod] (10 µM) showed a morphology score of 0.132.

For the molecule `NC(=O)CCCCC1CCSS1` (centres undefined) [lipoamide] (10 µM), the morphology score is -0.0248.

In turn, `Cc1cc(Nc2ncnc3ccc(NC4=NC(C)(C)CO4)cc23)ccc1Oc1ccn2ncnc2c1` [tucatinib] (0.833333 µM) displayed a morphology score of -0.0894.

In the case of `Nc1c(CC(=O)O)cccc1C(=O)c1ccc(Br)cc1` [bromfenac] (10 µM), the morphology score was -0.048.

In the case of `COc1ccc(CCN)cc1OC` [homoveratrylamine] (10 µM), the morphology score was -0.0152.

In turn, `COc1cccc2c1C(=O)c1c(O)c3c(c(O)c1C2=O)C[C@@](O)(C(=O)CO)C[C@@H]3O[C@H]1C[C@H](N)[C@@H](O)[C@H](C)O1` [Epirubicin Hydrochloride] (10 µM) showed a morphology score of -0.016.

Take `CC/C(=C(\c1ccc(O)cc1)c1ccc(OCCNC)cc1)c1ccccc1` [Endoxifen HCl] (10 µM): the morphology score is 0.817.
